According to PubChem BioAssay (Tox21):
Values joined by “and” are separate entries in the source; they are usually repeats but may differ in a detail not shown here. Equal values may be shown once. Results filed as inconclusive are left out. Active and inactive are the calls of the source. Calls follow the shape of the dose curve; as a rule, active = well fitted cell-killing curve with a large enough effect in the repeat runs; inconclusive = weak or mixed curves, or effect the other way; inactive = flat fitted curve, though single readings scatter.

assay: Nuclear factor erythroid 2-related factor 2/antioxidant responsive element (Nrf2/ARE) small molecule agonists: qHTS cell viability counter screen in human keratinocytes (AID 1919968); conditions: KeratinoSens HaCaT ARE cells viability, CellTiter-Fluor, 24 h; series mostly up to 92.4 µM; activity change, negative = cytotoxicity: at the top concentration; also: nearly all actives have a fitted effect of over 55% in size
Text: U.S. Tox21 Program National Center for Advancing Translational Sciences [NCATS] Division of Preclinical Innovation [DPI] U.S. Environmental Protection Agency [EPA] National Institutes of Environmental Health Sciences [NIEHS] National Toxicology Program [NTP] U.S. Food and Drug Administration [FDA] Tox21 Assay Overview: Oxidative stress has been implicated in the pathogenesis of a variety of diseases ranging from cancer to neurodegeneration. The antioxidant response element (ARE) signaling pathway plays an important role in the amelioration of oxidative stress. The KeratinoSens (Givaudan, Switzerland) is an in vitro test method which quantifies luciferase induction as a measure of activation of Keap1-Nrf2-antioxidationt/electrophile response element (ARE) dependant pathway in HaCaT human keratinocytes stably transfected with a selectable plasmid. The KeratinoSens assay is a cell-based assay with a reporter cell line to detect potential skin sensitizers by their ability to induce the Nrf2/ARE-response. The activation of the report gene under culture conditions can be detected by ONE-Glo Luciferase Assay System (Promega, Madison, WI). This cell line has been used to screen the Tox21 10K compound library to identify agonists that induce oxidative stress. The cytotoxicity of the Tox21 compound library against the KS-ARE cell line was tested in parallel by measuring the cell viability using CellTiter- Fluor assay system (Promega, Madison, WI) in the same wells.
Tox21 Assay Protocol Summary: HaCaT derived cell line KeratinoSens were dispensed at 1,500 cells/5uL/well in 1536-well white wall/solid bottom plates using a Multidrop Combi (ThermoFisher Scientific, Waltham, MA) dispenser. After the assay plates were incubated at 37 C/5% CO2 for 5 h, 23 nL of compounds dissolved in DMSO, positive controls or DMSO only was transferred to the assay plate by a pintool workstation (Kalypsys, San Diego, CA). The plates were incubated at 37 C/5% CO2 for 23 h, followed by addition of 1uL/well of CellTiter-Fluor reagent into the assay plates using a Flying Reagent Dispenser (Aurora Discovery, San Diego, CA) for cell viability readout that measures cytotoxicity. After 1 h incubation at 37 C/5% CO2 the fluorescence intensity was measured using a ViewLux (PerkinElmer, Shelton, CT) plate reader.
% is scaled to controls: 0 for no effect and ±100 for the full control effect; potency is read from the fitted curve at half-maximal effect.

SMILES	activity change, negative = cytotoxicity	Potency
O=C1NC2NC(=O)NC2N1 (stereo not given)	4.23% (inactive)	–
CC(=O)CC(C)=O	-0.122% (inactive)	–
CCCCCCCN	1.91% (inactive)	–
CC(C)c1ccc2c(C(C)C)cc(C(C)C)c(S(=O)(=O)O)c2c1	-14.2% (inactive)	–
COc1ccc2nc(N)sc2c1	–	inactive
COc1ccc(C#N)cc1	-0.44% (inactive)	–
O=C[O][Al]([O]C=O)[O]C=O	1.66% (inactive)	–
CC(=O)CC(N)=O	-0.718% (inactive)	–
CC(=O)c1ccc2ccccc2c1	1.71% (inactive)	–
CC(C)(C)c1n[nH]c(=O)n(N)c1=O	-6.7% (inactive)	–
O=C1CCCCCCCCCCCCCCCO1	3.22% (inactive)	–
Nc1cc(S(=O)(=O)O)ccc1S(=O)(=O)O	0.983% (inactive)	–
CO[Si](CCCNCCN)(OC)OC	–	inactive
CCOC(OCC)C(=O)c1ccccc1	1.72% (inactive)	–
Clc1ccccc1-c1nc(-c2ccncc2)no1	2.98% [at 42.5 µM] (inactive)	–
CC1CCC(C(C)C)C(O)C1 (stereo not given)	–	inactive
C=CC(=O)NC(C)C	0.812% (inactive)	–
CC1=CCC(C(C)C)=CC1	3.85% (inactive)	–
CCCCCC=O	–	inactive
CC1=CC(=O)NS(=O)(=O)O1	–	inactive

SMILES	activity change, negative = cytotoxicity	Potency
C/C=C(\C)C(=O)OCc1ccccc1	0.891% (inactive)	–
COc1nc(C)nc(NC(=O)NS(=O)(=O)c2ccccc2OCCCl)n1	2.44% (inactive)	–
Nc1nnnn1-c1ccccc1	-1.54% [at 42.5 µM] (inactive)	–
Cc1ccc(N(C)C)cc1	–	inactive
CCOCCOCCOCCO	–	inactive
Oc1ccc(C(c2ccc(O)cc2)C(Cl)(Cl)Cl)cc1	–	60.9 µM (active) and 54.5 µM (active)
CCCCCCCC(=O)OCCCCCC	1.53% (inactive)	–
CCC(C)(C)CC	0.51% (inactive)	–
O=[N+]([O-])c1ccc2c(c1)Cc1ccccc1-2	–	inactive
CCC(C)(O)CCC=C(C)C (stereo not given)	3.98% (inactive)	–
O=c1[nH]cnc2[nH]ncc12	–	inactive
N#CCc1cccc(C(F)(F)F)c1	-2.18% (inactive)	–
CC(C)OCCO	-0.0908% (inactive)	–
N#CCN(CC#N)CCN(CC#N)CC#N	0.227% (inactive)	–
OCC(CO)(CBr)CBr	–	inactive
O=c1cc(CO)occ1O	-3.88% [at 42.5 µM] (inactive)	–
CC1(C)C(=O)N(Br)C(=O)N1Cl	3.6% (inactive)	–
CCCCCC1CCC(=O)O1 (stereo not given)	-4.86% (inactive)	–
CCc1ccc(C)nc1	3.32% (inactive)	–
C/C(=C(\CCO)SS/C(CCO)=C(\C)N(C=O)Cc1cnc(C)nc1N)N(C=O)Cc1cnc(C)nc1N	0.26% [at 42.5 µM] (inactive)	–
